PubChem BioAssay (Tox21)
Activity calls are given as the source filed them. Entries that show only a call come without a potency. Calls come from the whole dose curve; as a rule, active = well fitted curve in the direction sought with a large enough effect in the repeat runs; inconclusive = weak or mixed curves; inactive = flat fitted curve, though single readings scatter.

experiment: qHTS assay to test for compound auto fluorescence at 460 nm (blue) in HEK293 cells (AID 720678); details: blue autofluorescence 405/460 nm; series mostly up to 46 µM
From the text: National Center for Advancing Translational Sciences [NCATS]
NIH Chemical Genomics Center [NCGC]
U.S. Environmental Protection Agency [EPA]
National Institutes of Environmental Health Sciences [NIEHS]
National Toxicology Program [NTP]
U.S. Food and Drug Administration [FDA]
Compound auto fluorescence often interferes with screening of the compound library against various biological targets and signaling pathways. Some of these compounds may have fluorophoric properties. Such properties may interfere with the assay outputs resulting in false positives and/or negatives. To decrease such complications and ensure the compound activities are relevant in terms of biological response, the Tox21 10K compound library was screened for auto fluorescence.
From the fluorophores used as reporter signals in our screening assays, the auto fluorescence equivalencies of compounds against three fluorophores have been evaluated: Triamterene, Fluorescein and Rose Bengal sodium for blue, green and red fluorescence, respectively. The fluorescence intensities were measured using Excitation/Emission wavelengths at 405/460nm, 485/535nm and 540/590nm for blue, green and red labels, respectively. This assay includes the blue fluorescence data.
Tox21 Assay Protocol Summary:
2,000 HEK293 cells in 5 uL of culture medium containing 10% dialyzed FBS per well were dispensed into black wall/clear bottom 1536-well plates using a Multidrop Combi Dispenser (Thermo Scientific). The assay plates were incubated for 4-5 hr at 37C to allow cell attachment to the well bottom, followed by the transfer of 23 nL compound or DMSO vehicle by a pintool work station (Kalypsys, San Diego, CA). After the assay plates were incubated overnight at 37C and 5% CO2, fluorescence intensities in the assay plates were measured by an Envision (PerkinElmer, Shelton, CT) plate reader using three labels for measuring blue, green and red fluorescence at […] 460, 535 and 590nm respectively.

| Compound | Potency |
| --- | --- |
| O=S(=O)(O)c1cc(O)ccc1O | inactive |
| O=C1CN=C(c2ccccc2)c2cc(Cl)ccc2N1 | inactive |
| c1ccc2c(c1)Sc1ccccc1N2C[C@@H]1CN2CCC1CC2 | inactive |
| Oc1ccc2c3c1O[C@H]1[C@@H](O)C=C[C@H]4[C@H](C2)NCC[C@@]341 | inactive |
| CN[C@@H]1C[C@@H](c2ccc(Cl)c(Cl)c2)c2ccccc21 | inactive |
| Cc1nnc2n1-c1ccc(Cl)cc1C(c1ccccc1Cl)=NC2 | inactive |
| CCNC1(c2cccs2)CCCCC1=O (stereo not given) | inactive |
| CC(=O)O[C@H]1CC[C@H]2[C@@H]3CCC4=CC(=O)CCC4=C3C=C[C@]12C | inactive |
| C[C@@H](Cc1ccccc1)NCCC(c1ccccc1)c1ccccc1 | inactive |
| C[C@H]1CC[C@]2(NC1)O[C@H]1C[C@H]3[C@@H]4CC[C@H]5C[C@@H](O)CC[C@]5(C)[C@H]4CC[C@]3(C)[C@H]1[C@@H]2C | inactive |
| CCCCNC(C)(C)[P+](=O)O | inactive |
| O=C(CCl)c1ccc(Oc2ccc(C(=O)CCl)cc2)cc1 | inactive |
| CC(=O)OO | inactive |
| O=[N+]([O-])c1ccccc1Cl | inactive |
| CN=C1CN(O)C(c2ccccc2)=c2cc(Cl)ccc2=N1 | inactive |
| CNC(=O)OCC[N+](C)(C)C | inactive |
| CCc1cc(OC)c(C[C@@H](C)N)cc1OC | inactive |
| O=C1OC2(c3cc(Br)c(O)cc3Oc3c2cc(Br)c(O)[c]3[Hg])c2ccccc21 (stereo not given) | inactive |
| Cc1ccc(N(SC(F)(Cl)Cl)S(=O)(=O)N(C)C)cc1 | inactive |
| COc1ccc(OC)c([C@@H](O)[C@H](C)N)c1 | inactive |

| Compound | Potency |
| --- | --- |
| CCNC(C)Cc1cccc(C(F)(F)F)c1 (stereo not given) | inactive |
| CCOc1ccc2c3c1O[C@H]1[C@@H](O)C=C[C@H]4[C@@H](C2)N(C)CC[C@@]341 | inactive |
| COC1=CC=C2[C@H]3Cc4ccc(OC)c5c4[C@@]2(CCN3C)[C@H]1O5 | inactive |
| CN(C)CCCCCCN(C)C (tested in a mixture with another compound) | inactive |
| CC1(C)[C@H](C=C(Cl)Cl)[C@H]1C(=O)OCc1c(F)c(F)cc(F)c1F | inactive |
| CO[C@H]1[C@@H](O)C[C@H](O[C@H]2[C@@H](O)C[C@H](O[C@H]3[C@@H](O)C[C@H](O[C@H]4CC[C@@]5(C)[C@H](CC[C@@H]6[C@@H]5C[C@@H](O)[C@]5(C)[C@@H](C7=CC(=O)OC7)CC[C@]65O)C4)O[C@@H]3C)O[C@@H]2C)O[C@@H]1C | inactive |
| C[C@]12CC[C@@H]3c4ccc(OC(=O)N(CCCl)CCCl)cc4CC[C@H]3[C@@H]1CC[C@@H]2OP(=O)(O)O | inactive |
| C[C@@H]1[C@H]2Cc3ccc(O)cc3[C@]1(C)CCN2C | inactive |
| Cc1nnc2n1-c1ccc(Cl)cc1C(c1ccccc1)=NC2 | inactive |
| CCCN1CCC[C@H](c2cccc(O)c2)C1 | inactive |
| CN1C(=O)CC(=O)N(c2ccccc2)c2cc(Cl)ccc21 | inactive |
| Oc1ccc2c3c1O[C@H]1[C@@H](O)CC[C@@]4(O)[C@@H](C2)N(CC2CCC2)CC[C@]314 | inactive |
| C/C=C(\CC)C(=O)NC(N)=O | inactive |
| O=P1(N(CCCl)CCCl)NC(OO)CCO1 (stereo not given) | inactive |
| C[C@]12CCC(=O)C[C@@H]1CC[C@@H]1[C@@H]2CC[C@@]2(C)[C@H]1CC[C@]2(C)O | inactive |
| O=C1Nc2ccc(Cl)cc2C(c2ccccc2Cl)=NC1O (stereo not given) | inactive |
| CCN(CC)C(=O)N[C@H]1C[C@@H]2c3cccc4[nH]cc(c34)C[C@H]2N(C)C1 | inactive |
| N#CC1(N2CCCCC2)CCCCC1 | inactive |
| CCN(CC)/[N+]([O-])=N/O | inactive |
| C[C@@H](Cc1ccccc1)N(C)C | inactive |
